Assay results: PubChem BioAssay (Tox21)
Results filed as inconclusive are left out. Entries that show only a call come without a potency. Active and inactive are the calls of the source. Calls follow the shape of the dose curve; as a rule, active = well fitted activation curve with a large enough effect in the repeat runs; inconclusive = weak or mixed curves; inactive = no such curve, though single readings can be large or run the other way.

Assay: qHTS assay for small molecules that induce genotoxicity in human embryonic kidney cells expressing luciferase-tagged ATAD5 (AID 651632); also: nearly all actives have a fitted effect of over 15% in size
Conditions: HEK293T ATAD5-luciferase induction, 16 h; series mostly up to 83.3 µM
Summary of the method: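 Reporter cells (HEK293T) express luciferase-tagged ATAD5, a protein that accumulates after DNA damage. Treat 16 hr at 37C/5% CO2, add Amplite, wait 30 min at RT, and read luminescence.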
For C=C(C)C(=O)OC(C)C, the Potency was “inactive”.
With OCC1CC2CC1C1CCC(CO)C21 (stereo not drawn) the Potency was “inactive”.
With CCCCCCCCN(C)C the Potency was “inactive”.
With CC[C@H](C)[C@H](N)C(=O)O the Potency was “inactive”.
For CCN(CC)CCc1nc(-c2ccccc2)no1, the Potency was “inactive”.
With CCCCCCCCCCCCCCCC(=O)OC/C=C(C)/C=C/C=C(C)/C=C/C1=C(C)CCCC1(C)C the Potency was “inactive”.
In the case of CCOC(=O)CC(=O)c1cc(F)c(Cl)nc1Cl, the Potency was “inactive”.
With CC(=O)O[C@H]1C[C@@H]2CC[C@@H]3[C@H](CC[C@@]4(C)[C@H]3C[C@H]([N+]3(C)CCCCC3)[C@@H]4OC(C)=O)[C@@]2(C)C[C@@H]1N1CCCCC1 the Potency was “inactive”.
For Cc1ccc(C)o1, the Potency was “inactive”.
For CC(C)CCCC(C)CCO (stereo not drawn), the Potency was “inactive”.
For COc1ccc2[nH]c(S(=O)Cc3ncc(C)c(OC)c3C)nc2n1 (stereo not drawn), the Potency was “inactive”.
With NC(=S)N/N=C/c1cccnc1 the Potency was “inactive”.
In the case of CC(C)c1ccccc1C(C)C, the Potency was “inactive”.
With NCc1ccccc1 the Potency was “inactive”.
For CC(C)(C)c1ccc(S)cc1, the Potency was “inactive”.
In the case of CNS(=O)(=O)Cc1ccc2[nH]cc(CCN(C)C)c2c1, the Potency was “inactive”.
For COc1ccccc1OC(=O)Oc1ccccc1OC, the Potency was “inactive”.
With Cc1c(Cn2ccnc2)c2ccccc2n1CCC(=O)O the Potency was “inactive”.
For O=[N+]([O-])c1cc[n+]([O-])cc1, the Potency was “inactive”.
For CCOc1cc(OCC)c(C(=O)CCC(=O)O)cc1OCC, the Potency was “inactive”.
For O=S(=O)(O)c1ccc(O)c2ncccc12, the Potency was “inactive”.
With CC[C@]12CCCN3CCc4c(n(c5ccccc45)C(=O)C1)[C@@H]32 the Potency was “inactive”.
With CC(C)(C)C(=O)OCOP(=O)(COCCn1cnc2c(N)ncnc21)OCOC(=O)C(C)(C)C the Potency was “inactive”.
